# In PubChem BioAssay (NCI):
# The panel holds about 83,000 compounds, 20% with a hit somewhere; the sample as a whole holds those more often.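 Each cell line was grown in a 96-well plate and treated with one concentration of compound for 48 hours. Values below 10 were considered active.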 Active and inactive are the calls of the source.
# Test system: HCC-2998 colon
# Experiment: NCI-60 one-dose screen, 48 h (100 = growth as untreated, 0 = no growth, -100 = all killed)
# Conditions: 10 µM unless noted
row,SMILES,growth
1,Cc1cc(N2CCCC2)nc(NC2CCCC(Nc3ccnc4cc(Cl)ccc34)C2)n1 (stereo unspecified),-40.4% (active)
2,CN(C)c1ccc(N=Nc2ccc(Br)cn2)c(O)c1,34.3% (inactive)
3,COc1ccc(-c2cc(NC(=O)Nc3ccc4ncsc4c3)no2)cc1,103% (inactive)
4,O=[N+]([O-])c1ccc2c(c1)Cc1cc(F)ccc1-2,102% (inactive)
5,COc1ccc2[nH]cc(-c3noc(C(=O)c4cn(C)c5ccc(F)cc45)n3)c2c1,101% (inactive)
6,CCOC(=O)c1csc(NC(=O)COc2cccc(/C=C3\CSc4ccccc4C3=O)c2)n1,-31.8% (active)
7,O=C(N=Nc1c(O)[nH]c2ccc(Br)cc12)c1cc(-c2ccccc2)on1,103% (inactive)
8,CC1CCNC(C)C1 (stereo unspecified),103% (inactive)
9,CC(O)CN(CC(C)O)c1ccc2c(c1)Cc1cc([N+](=O)[O-])ccc1-2 (stereo unspecified),95.1% (inactive)
10,Nc1nc2ccc3[nH]ncc3c2c2c1CCCC2,9.63% (active)
11,N#CN1CC[C@H](C(=O)Nc2cc3cc(C(N)=O)ccc3cn2)C1,-1.56% (active)
12,C=CC(=O)Nc1cccc(-c2nc(SC)nc(NCCN3CCOCC3)c2C#N)c1,115% (inactive)
13,CC(=O)OCCC/C(=C/c1cc2ccccc2c2ccccc12)[N+](=O)[O-],-99.5% (active)
14,NC(CSC(c1ccccc1)(c1ccccc1)c1ccc(Cl)cc1)C(=O)O (stereo unspecified),-36.3% (active)
15,Cc1ccccc1COc1ccc(-c2ccnn2-c2ccc(Cl)cc2)cc1,89.1% (inactive)
16,COc1ccc(-c2cc(=O)c3c(OC)c4ccoc4cc3o2)cc1,106% (inactive)
